In the supplement of paper PMC10338343:
± gives the standard deviation.

The sequences below were run on EfPiwi piRISC loaded with L1MC piRNA (26 nt) (assay: pre-steady-state target cleavage rate (min^-1); auxiliary factor: none (no Gtsf1); guide: L1MC piRNA 5'p-UAACUAAAUACUAUGCAAGCUGUAGG; MIWI and MILI are mouse PIWI proteins and EfPiwi is from a freshwater sponge; tags in brackets are library labels; higher = faster piRNA-guided slicing of the target).
Procedure: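 Cleave-'n-Seq: a library of target RNAs (target site in constant flanks) at […] was incubated with 1 nM active freshwater sponge Ephydatia fluviatilis Piwi piRISC (synthetic 5'-monophosphorylated piRNA guide) with or without 500 nM EmGtsf1 at 33 °C for 1 min to 16 h. Uncleaved targets were sequenced and the pooled three trials fitted to a burst-and-steady-state model to give the pre-steady-state cleavage rate (min^-1). Sequence is the target site only. Fits with R² ≤ 0 are excluded.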
In the case of UCCUGGAUGUCGAACGAUAGUAUUUGAGUUA, the “pre-steady-state target cleavage rate” value is reported as under 0.0001.
UCCUCCUACAGCUUGGAUACUAUUUAGUUA was tested, and the “pre-steady-state target cleavage rate” value was 0.00497 ± 0.0037.
UCCUGGAUGUCGUUGCAUAGAUUUAGUUA was tested, and the “pre-steady-state target cleavage rate” value was under 0.0001.
UCCUGGAUGUCGAUGCAUAGAAUUUAGUAA was tested, and the “pre-steady-state target cleavage rate” value was under 0.0001.
With UCCUGCUACAGCUUGCAUAGUAUUAUGAAA the “pre-steady-state target cleavage rate” value was under 0.0001.
UCCUGGAUGUCGAACGUAUCUAUUUACAUA was tested, and the “pre-steady-state target cleavage rate” value was under 0.0001.
UCCUGGAUGUCGAACGUAAGAUUUAGUUA was tested, and the “pre-steady-state target cleavage rate” value was under 0.0001.
With UCCUGGAUGUGCUUGCAUAGUCUUUAGUUA the “pre-steady-state target cleavage rate” value was 0.00821 ± 0.0047.
In the case of UCCUGCUACAGCUUGCAAUCUAUUUUCAAA, the “pre-steady-state target cleavage rate” value is reported as under 0.0001.
For UCCUGGAACAGCUUGUAUAGUAUUUAGUUA, the “pre-steady-state target cleavage rate” value was 0.00519 ± 0.0044.
In the case of UCCUGGAUCUGCUUGCAUAGUAUAUAGUUA, the “pre-steady-state target cleavage rate” value is reported as 0.011 ± 0.0069.
With UCCUGGAACAGCUUGGAUUGUAUUUAGUUA the “pre-steady-state target cleavage rate” value was under 0.0001.
In the case of UCCUGGAUGUCGAACGUAAGUAUUUAUUA, the “pre-steady-state target cleavage rate” value is reported as under 0.0001.
With UCCUGGAUCACGUUGCAUAGUAUUUAGAAA the “pre-steady-state target cleavage rate” value was under 0.0001.
UCCUGGAUGUCGAACCCUAGUAUUUAGUUA was tested, and the “pre-steady-state target cleavage rate” value was under 0.0001.
In the case of UCCUGGAUGUCGAUGCAUAGGAUUUAGUUA, the “pre-steady-state target cleavage rate” value is reported as under 0.0001.
In the case of UCCUGGAUGUCGAACGUUUGUAAUUAGUUA, the “pre-steady-state target cleavage rate” value is reported as under 0.0001.
With UCCUGGAUGUCGAAGCAUAGUAUUUGUUA the “pre-steady-state target cleavage rate” value was under 0.0001.
With “UCCUGGAUGUCGAACGUAUGUAUUUAGUUU [g2:g11:cont:t1U]” the “pre-steady-state target cleavage rate” value was under 0.0001.
For UCCUGGAUGUCGUUGCAUAGUAUUUAGCUA, the “pre-steady-state target cleavage rate” value was under 0.0001.
For UCCUGGUACAGCUUGGUAAGUAUUUACAAA, the “pre-steady-state target cleavage rate” value was under 0.0001.
For UCCUGGAUCAGGAAGCAUAGUAUUUUCAAA, the “pre-steady-state target cleavage rate” value was under 0.0001.
For “UCCUGGAUGUCGAAGCAUAGUAUUUAGUUU [g2:g16:cont:t1U]”, the “pre-steady-state target cleavage rate” value was under 0.0001.
For UCCUGGAUGUCCUUGCAUAAGUAUUUAGUUA, the “pre-steady-state target cleavage rate” value was under 0.0001.
With UCCUGGAUGUCCAUGCAUAGUAUUAAGUUA the “pre-steady-state target cleavage rate” value was under 0.0001.
UCCUGGAUGUCGAACGUUAGUAUUUAUGUUA was tested, and the “pre-steady-state target cleavage rate” value was under 0.0001.
With UCCUGGAUGUCGAACGUAUGUGAUUUAGUUA the “pre-steady-state target cleavage rate” value was under 0.0001.
With UCCUGGAUGUCGAUGCAUAGUAUUCAGUUA the “pre-steady-state target cleavage rate” value was under 0.0001.
UCCUGGAUGAGCUUGCAAAGUAUAUAGUUA was tested, and the “pre-steady-state target cleavage rate” value was under 0.0001.
UCCUGGAUGAGCUUGCAUAGUACUUAGUUA was tested, and the “pre-steady-state target cleavage rate” value was 0.00448 ± 0.0039.
In the case of UCCUGGAUGUCGAAGCAUAGUAUUUAGAUA, the “pre-steady-state target cleavage rate” value is reported as under 0.0001.
In the case of UCCUGGAUGAGCUUGCAUAGUACUUUAGUUA, the “pre-steady-state target cleavage rate” value is reported as 0.00423 ± 0.0036.
For UCCUGGAUGUCGUUCCAUAGUAUAUAGUUA, the “pre-steady-state target cleavage rate” value was under 0.0001.
UCCUGGAACAGCUUGCAUAGUAUUAACAAA was tested, and the “pre-steady-state target cleavage rate” value was under 0.0001.
With UCCUGGAUGUCGAAGCAAAGUAUUUACUUA the “pre-steady-state target cleavage rate” value was under 0.0001.
In the case of UCCUGGAUGUCGAACCUAUGUAUUUAGUUA, the “pre-steady-state target cleavage rate” value is reported as under 0.0001.
With “UCCUGGAUGUCGUUGCAUAGUAUUUUCAAA [g6:g18:cont:t1A]” the “pre-steady-state target cleavage rate” value was under 0.0001.
UCCUGGAUGUCGAACGUAUGUAUAUUAGUUA was tested, and the “pre-steady-state target cleavage rate” value was under 0.0001.
For UCCUGGAUGUCCAUGCAUAGUAUAUAGUUA, the “pre-steady-state target cleavage rate” value was under 0.0001.
For UCCUGGAUCAGCUUGCAUAGUACUUAGUUA, the “pre-steady-state target cleavage rate” value was 0.0113 ± 0.0052.
